Among all 5,500 compounds or so, about 2,000 (36%) were called active. About 18% were inconclusive and are not listed. Cut-off read from the data, not from the text of the source: active = normalized growth mostly below about 0.91 (no sharp cut-off); inconclusive = no clear call, values can overlap the other calls; inactive = mostly above about 0.92. This is one part of the list.
Experiment: chemical genetic growth profiling, strain panel (AID 1159580);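 note: tested at 20 µM; growth read once vehicle control cultures reached saturation at 30 °C; 1 = growth at the plate median or of vehicle wells; lower values mean less growth of the strain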
Details: growth OD

Measured: normalized growth

COc1cc([C@@H]2c3cc4c(cc3[C@H](O)[C@H]3COC(=O)[C@H]23)OCO4)cc(OC)c1OC
inactive: S. cerevisiae deletion strains, locus YJR075W, strain HOC1, hits give low values 1.03 | S. cerevisiae deletion strains, locus YKL009W, strain mrt4, hits give low values 1.04 | S. cerevisiae deletion strains, locus YKL068W, hits give low values 1.01 | S. cerevisiae deletion strains, locus YKL085W, strain MDH1 (second series), hits give low values 1.01 | S. cerevisiae deletion strains, locus YKL085W, strain MDH1, hits give low values 1.01 | S. cerevisiae deletion strains, locus YKL160W, strain elf1, hits give low values 1 | S. cerevisiae deletion strains, locus YKL190W, strain CNB1, hits give low values 1.01 | S. cerevisiae deletion strains, locus YKR001C, strain vps1, hits give low values 1.01 | S. cerevisiae deletion strains, locus YKR026C, strain gcn3, hits give low values 1.01 | S. cerevisiae deletion strains, locus YKR091W, strain srl3, hits give low values 1.01 | S. cerevisiae deletion strains, locus YLL001W, strain dnm1, hits give low values 0.984 | S. cerevisiae deletion strains, locus YLL026W, hits give low values 1 | S. cerevisiae deletion strains, locus YLL041C, strain sdh2, hits give low values 1.01 | S. cerevisiae deletion strains, locus YLR027C, strain aat2, hits give low values 1.01 | S. cerevisiae deletion strains, locus YLR039C, strain RIC1, hits give low values 1.02 | S. cerevisiae deletion strains, locus YLR058C, strain SHM2, hits give low values 1.01 | S. cerevisiae deletion strains, locus YLR102C, strain apc9, hits give low values 1.01 | S. cerevisiae deletion strains, locus YLR113W, strain HOG1, hits give low values 0.924 | S. cerevisiae deletion strains, locus YLR221C, strain rsa3, hits give low values 1.02 | S. cerevisiae deletion strains, locus YLR258W, strain gsy2, hits give low values 1.02 | S. cerevisiae deletion strains, locus YLR262C, strain YPT6 (second series), hits give low values 1.01 | S. cerevisiae deletion strains, locus YLR262C, strain YPT6, hits give low values 1.05 | S. cerevisiae deletion strains, locus YLR268W, strain sec22, hits give low values 1.06 | S. cerevisiae deletion strains, locus YLR320W, strain mms22, hits give low values 1.05 | S. cerevisiae deletion strains, locus YLR330W, strain CHS5, hits give low values 1.01 | S. cerevisiae deletion strains, locus YLR342W, strain FKS1 (second series), hits give low values 1.02 | S. cerevisiae deletion strains, locus YLR342W, strain FKS1, hits give low values 1.02 | S. cerevisiae deletion strains, locus YLR357W, strain rsc2, hits give low values 1.05 | S. cerevisiae deletion strains, locus YLR370C, strain arc18, hits give low values 1.02 | S. cerevisiae deletion strains, locus YLR371W, strain rom2, hits give low values 1.02 | S. cerevisiae deletion strains, locus YLR384C, strain iki3, hits give low values 0.998 | S. cerevisiae deletion strains, locus YLR418C, strain cdc73, hits give low values 1.02 | S. cerevisiae deletion strains, locus YML016C, strain PPZ1, hits give low values 1.01 | S. cerevisiae deletion strains, locus YML032C, strain rad52, hits give low values 1.05 | S. cerevisiae deletion strains, locus YML120C, strain ndi1, hits give low values 1.02 | S. cerevisiae deletion strains, locus YML124C, strain tub3, hits give low values 1 | S. cerevisiae deletion strains, locus YMR058W, strain fet3, hits give low values 1.02 | S. cerevisiae deletion strains, locus YMR078C, strain ctf18, hits give low values 1.02 | S. cerevisiae deletion strains, locus YMR125W, strain sto1, hits give low values 1.01 | S. cerevisiae deletion strains, locus YMR129W, hits give low values 1.01 | S. cerevisiae deletion strains, locus YMR205C, strain PFK2, hits give low values 1.03 | S. cerevisiae deletion strains, locus YMR223W, strain ubp8, hits give low values 0.985 | S. cerevisiae deletion strains, locus YMR231W, strain pep5, hits give low values 1.01 | S. cerevisiae deletion strains, locus YMR263W, strain SAP30, hits give low values 1.02 | S. cerevisiae deletion strains, locus YMR307W, strain GAS1, hits give low values 0.994 | S. cerevisiae deletion strains, locus YNL067W, strain RPL9B, hits give low values 1.03 | S. cerevisiae deletion strains, locus YNL071W, strain lat1, hits give low values 1.01 | S. cerevisiae deletion strains, locus YNL128W, strain TEP1, hits give low values 1.02 | S. cerevisiae deletion strains, locus YNL153C, strain GIM3, hits give low values 1.03 | S. cerevisiae deletion strains, locus YNL183C, strain NPR1, hits give low values 0.926 | S. cerevisiae deletion strains, locus YNL209W, strain ssb2, hits give low values 1.02 | S. cerevisiae deletion strains, locus YNL233W, strain BNI4, hits give low values 1.03 | S. cerevisiae deletion strains, locus YNL248C, strain rpa49, hits give low values 1.01 | S. cerevisiae deletion strains, locus YNL250W, strain rad50, hits give low values 1.01 | S. cerevisiae deletion strains, locus YNL271C, strain bni1, hits give low values 1.01 | S. cerevisiae deletion strains, locus YNL298W, strain CLA4, hits give low values 1.01 | S. cerevisiae deletion strains, locus YNL307C, strain MCK1, hits give low values 1 | S. cerevisiae deletion strains, locus YNL322C, strain KRE1 (second series), hits give low values 1.01 | S. cerevisiae deletion strains, locus YNL322C, strain KRE1, hits give low values 1.01 | S. cerevisiae deletion strains, locus YNR049C, strain mso1, hits give low values 1 | S. cerevisiae deletion strains, locus YNR052C, strain pop2, hits give low values 1.01 | S. cerevisiae deletion strains, locus YOL006C, strain TOP1, hits give low values 1.07 | S. cerevisiae deletion strains, locus YOL012C, strain htz1 0.833 | S. cerevisiae deletion strains, locus YOL147C, strain pex11, hits give low values 1 | S. cerevisiae deletion strains, locus YOR001W, strain rrp6, hits give low values 1.01 | S. cerevisiae deletion strains, locus YOR061W, strain CKA2, hits give low values 1.01 | S. cerevisiae deletion strains, locus YOR069W, strain VPS5, hits give low values 1.01 | S. cerevisiae deletion strains, locus YOR070C, strain gyp1, hits give low values 1.02 | S. cerevisiae deletion strains, locus YOR080W, strain dia2, hits give low values 1.01 | S. cerevisiae deletion strains, locus YOR083W, strain WHI5, hits give low values 1.01 | S. cerevisiae deletion strains, locus YOR106W, strain vam3, hits give low values 1.02 | S. cerevisiae deletion strains, locus YOR136W, strain idh2, hits give low values 1 | S. cerevisiae deletion strains, locus YOR144C, strain elg1, hits give low values 1.01 | S. cerevisiae deletion strains, locus YOR184W, strain ser1, hits give low values 1.02 | S. cerevisiae deletion strains, locus YOR231W, strain MKK1, hits give low values 0.947 | S. cerevisiae deletion strains, locus YOR265W, strain rbl2, hits give low values 1.01 | S. cerevisiae deletion strains, locus YOR270C, strain vph1, hits give low values 0.996 | S. cerevisiae deletion strains, locus YOR290C, strain snf2, hits give low values 0.98 | S. cerevisiae deletion strains, locus YOR316C, strain cot1, hits give low values 1.01 | S. cerevisiae deletion strains, locus YPL051W, strain arl3, hits give low values 1.01 | S. cerevisiae deletion strains, locus YPL055C, strain LGE1, hits give low values 1.04 | S. cerevisiae deletion strains, locus YPL078C, strain atp4, hits give low values 0.997 | S. cerevisiae deletion strains, locus YPL106C, strain sse1, hits give low values 1.03 | S. cerevisiae deletion strains, locus YPL240C, strain hsp82, hits give low values 1.02 | S. cerevisiae deletion strains, locus YPL241C, strain CIN2, hits give low values 1.01 | S. cerevisiae deletion strains, locus YPL256C, strain CLN2, hits give low values 0.942 | S. cerevisiae deletion strains, locus YPR119W, strain clb2, hits give low values 1.01 | S. cerevisiae deletion strains, locus YPR141C, strain kar3, hits give low values 1.01 | S. cerevisiae deletion strains, locus YPR163C, strain tif3, hits give low values 1.02 | S. cerevisiae deletion strains, locus YPR167C, strain met16, hits give low values 1.01 | S. cerevisiae deletion strains, strain wtn01, hits give low values 1.03 | S. cerevisiae strains, strain wild type, hits give low values 1.01
